S-ASM inh: inhibitors of human secretory acid sphingomyelinase | placental ASM, HMU-PC fluorogenic substrate, 60 min | Potency, µM (top dose mostly 57.5 µM), for inactives: at the highest dose activity change, negative = inhibition, usual class: inhibitors | 0.006% of 340,000 active | AID 504937; further: potency means the concentration at half of the fitted maximal effect
Target sequence (P17405 47-631 limits assumed): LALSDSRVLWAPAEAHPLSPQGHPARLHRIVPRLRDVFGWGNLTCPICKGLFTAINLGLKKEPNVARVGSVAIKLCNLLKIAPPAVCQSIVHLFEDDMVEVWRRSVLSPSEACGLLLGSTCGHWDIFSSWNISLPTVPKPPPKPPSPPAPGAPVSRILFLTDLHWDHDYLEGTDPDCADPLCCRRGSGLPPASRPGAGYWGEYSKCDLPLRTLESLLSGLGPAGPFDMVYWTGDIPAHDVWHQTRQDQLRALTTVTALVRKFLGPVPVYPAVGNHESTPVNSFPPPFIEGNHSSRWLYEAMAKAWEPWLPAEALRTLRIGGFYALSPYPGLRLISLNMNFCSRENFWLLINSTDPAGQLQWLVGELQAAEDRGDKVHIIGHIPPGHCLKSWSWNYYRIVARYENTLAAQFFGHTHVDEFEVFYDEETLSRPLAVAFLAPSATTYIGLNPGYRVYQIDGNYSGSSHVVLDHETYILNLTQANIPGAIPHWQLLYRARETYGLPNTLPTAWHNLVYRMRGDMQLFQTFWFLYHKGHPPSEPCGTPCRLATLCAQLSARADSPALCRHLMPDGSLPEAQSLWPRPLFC
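Human placenta-derived ASM enzyme was preincubated with compound for 10 minutes at room temperature, then given fluorogenic substrate HMU-PC0 (9 uM final) for 60 minutes at 37 °C; a pH 10 stop preceded fluorescence reading at Ex 386/Em 447 nm.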
IL-1B inflam inh: inhibitors of inflammasome signaling (IL-1 beta secretion). THP-1 LPS/ATP IL-1B secretion, AlphaLISA, 16 h; hits give low values. activity change, % at 57.5 µM. 4.7% of 360,000 active; in the data active means activity change below about -50%; inconclusive means mostly about -30% to -49%; further: on the % scale 0 is the no-effect control and ±100 the full control effect
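Secreted IL-1B measured by AlphaLISA bead assay after 16 h compound exposure of THP-1 cells; compounds (final up to 57.5 uM) added 1 h before LPS (250 ng/mL) and ATP (1.25 mM) stimulation; lower signal means less secretion.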
DT40 TDP1 no CPT: qHTS for Inhibitors of human tyrosyl-DNA phosphodiesterase 1 (TDP1): qHTS in cells in absence of CPT; DT40 Tdp1-/- hTDP1 cells, no CPT, ATP luminescence, 48 h; Potency, µM (doses to about 46.2 µM), for inactives: top-dose activity change, negative = growth inhibition, usual class: inhibitors; 15% of 420,000 active; further: potency means the concentration at half of the fitted maximal effect; on the % scale 0 is the no-effect control and ±100 the full control effect; nearly all actives have a fitted effect of over 55% in size
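Readout: luminescence from CellTiter-Glo after 30 min in the dark at RT. Cells: DT40 Tdp1-/- with stable hTDP1, 400/well. Exposure: compounds alone, ≥48 hr, 37 °C.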
HepG2 tox: kills HepG2 cells in TGF-b inhibitor counter-screen; HepG2 CAGA-GFP viability, ATP luminescence, 18 h; Potency, µM (top dose mostly 46.1 µM), for the others: at the top dose activity change, negative = cytotoxicity, usual class: cytotoxic; 0.76% of 410,000 active; further: potency means the concentration at half of the fitted maximal effect
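HepG2 CAGA-GFP cells (1000/well, DMEM with 1% FBS) received compound, then TGF-beta at 500 pg/mL final, and were incubated 18 hours at 37 degrees C. Viability was read by CellTiter-Glo luminescence. Media-only wells were set as complete cell-killing and DMSO as no toxicity.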
TGFb SMAD3 inh: inhibitors of TGF-b signaling. HepG2 CAGA-GFP TGF-b/SMAD3 reporter, GFP fluorescence, 18 h; TGF-beta stimulated, 500 pg/mL final. 1.2% of 410,000 active. Potency, µM (titrated, usually from 46.1 µM), inactives show top-dose activity, negative = inhibition, actives largely listed as inhibitors. AID 588855; further: potency means the concentration at half of the fitted maximal effect; on the % scale 0 is the no-effect control and ±100 the full control effect; nearly all actives have a fitted effect of over 65% in size
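Cell-based qHTS in HEPG2 carrying a CAGA-GFP Smad reporter; compounds added before 500 pg/mL final TGF-beta, 18 h incubation at 37 degrees C, GFP fluorescence quantified per cell by imaging cytometry.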
DT40 TDP1 CPT: growth inhibition of DT40 Tdp1-/-;hTDP1 cells with camptothecin (screen for TDP1 inhibitors) | chicken DT40 Tdp1-/-;hTDP1 cells + 20 nM CPT, ATP luminescence, 48 h | Potency, µM (titrated, usually from 46.2 µM), without a hit: top-dose activity change, negative = growth inhibition, hits mostly inhibitors | 12% of 420,000 active | AID 686979; further: potency means the concentration at half of the fitted maximal effect; on the % scale 0 is the no-effect control and ±100 the full control effect; nearly all actives have a fitted effect of over 55% in size
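Cell growth measured by CellTiter-Glo luminescence after a minimum 48 h, 37 C compound exposure with 20 nM CPT in Tdp1-knockout DT40 cells stably expressing hTDP1, seeded 400/well; qHTS titration format.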
* = called active by the depositor; ? = inconclusive; · = not tested or not shown. An excerpt weighted towards active compounds, which were near 19% of everything screened. Unless noted, the call rests on the fitted dose curve; in most records, active means well fitted curve in the direction sought with a large enough effect; inconclusive means small, poorly fitted or top-dose-only effect, or another doubt; inactive means no such curve, though single readings can be large; an effect the other way counts as inactive or inconclusive.

SMILES	S-ASM inh	IL-1B inflam inh	DT40 TDP1 no CPT	HepG2 tox	TGFb SMAD3 inh	DT40 TDP1 CPT
CCOC(=O)c1sc(NC(=O)c2ccncc2)c(C#N)c1C	-2%	26	5.2µM*	-33%	?	6.5µM*
CCn1c(NC(=O)c2ccc(COc3ccc(C)cc3[N+](=O)[O-])o2)nc2ccccc21	-3%	-11	?	-28%	-17%	16µM*
Cc1ccc(NS(=O)(=O)c2cc(-c3n[nH]c(=O)c4ccccc34)ccc2C)cc1	-22%	-3	6.5µM*	-4%	?	7.3µM*
CC1=NN(/C(=N\c2nnc(C)s2)Nc2ccc(C(C)(C)C)cc2)[C@H](c2ccc(C)cc2)S1	-14%	?	?	-53%	-56%	18µM*
O=C(CN1C(=O)C2CCCCC2C1=O)Nc1ccc(OC(F)F)c(Cl)c1 (stereo unspecified)	-2%	0	-11%	-2%	-1%	-12%
CC(NC(=O)CCSc1nc(-c2ccco2)cc(C(F)(F)F)n1)c1ccccc1 (stereo unspecified)	-3%	-30	?	-22%	-5%	13µM*
C[C@H]1CN([C@@H](C)CO)C(=O)CCCn2nncc2CO[C@H]1CN(C)S(=O)(=O)c1ccc(-n2cccn2)cc1	·	23	-10%	6%	22%	12%
O=C1OC(CO)CN1Cc1ccccc1 (stereo unspecified)	6%	-10	-16%	26%	26%	5%
Cc1[nH]c2ccccc2c1C(=O)COc1ccccc1	1%	16	21%	-11%	2%	2%
COc1ccc(NS(=O)(=O)c2ccc(N/N=C(\C)c3ccncc3)c([N+](=O)[O-])c2)cc1	?	22	7.3µM*	1%	?	12µM*
CCOc1ccc(CCNC(=O)Cn2nnc(-c3ccc(C(F)(F)F)cc3)n2)cc1OCC	·	·	?	-6%	-12%	-19%
CCOC(=O)C12CC1/C(=N\O)c1ccccc1O2 (stereo unspecified)	·	·	-2%	·	·	-4%
CC(C)CCCN1CCN=C1N(C)C	0%	0	-28%	-1%	-1%	-5%
Cc1ccc(CCNC(=O)CC(C)CC2=NS(=O)(=O)c3ccccc3N2)cc1 (stereo unspecified)	2%	-5	10%	-2%	-4%	-26%
Cc1ccccc1CSc1cn(CCNC(=O)c2cccs2)c2ccccc12	·	·	?	-40%	?	23µM*
Cc1cccc(C)c1OCC(=O)Nc1ccc2c(c1)OCCO2	3%	-4	?	-5%	6%	18µM*
COc1ccc(NC(=O)CC(c2ccc(F)cc2)c2ccc(OC(C)C)cc2)cc1 (stereo unspecified)	-14%	9	21µM*	-11%	-9%	?
CCOc1ccc(CCNc2ncnc3onc(-c4ccc(Cl)cc4)c23)cc1OCC	·	·	?	-7%	?	?
COc1ccc(Cn2c(-c3ccc(C)cc3)c[n+]3ccccc23)cc1	-1%	0	0.92µM*	-28%	?	1µM*
CCCNC(=O)c1ccc2c(c1)C1C3CCC(C3)C1C(c1ccccc1)N2 (stereo unspecified)	-26%	?	?	-4%	?	21µM*
Cc1ccc(C)c(N2CCN(Cc3csc(C)c3C)CC2)c1	·	·	15µM*	-41%	?	?
CN(Cc1ccccc1)C(=O)c1cccc(NC(=O)Cc2ccc(NC(=O)C3CCN(C(=O)CCc4ccccc4)CC3)cc2)c1	-1%	-3	16µM*	-13%	?	?
CC1(c2nnc(Cc3ccccc3)o2)CC(c2cccnc2)=NO1 (stereo unspecified)	1%	32	0%	5%	9%	12%
Cc1ccc(C2CC(=O)Nc3c2c(C)nn3-c2nc(C)cc(C)n2)c(C)c1 (stereo unspecified)	·	·	-25%	4%	9%	-14%
Cc1ccc(CNc2nc3c(S(=O)(=O)c4ccc(C)c(C)c4)nnn3c3ccc(Cl)cc23)cc1	·	·	?	8%	-2%	-25%

High-throughput results as filed in PubChem BioAssay.
